According to PubChem BioAssay AID1347142 (National Center for Advancing Translational Sciences (NCATS), 2019):
Inconclusive results are not listed. Activity calls are given as the source filed them. Calls come from the whole dose curve; as a rule, active = well fitted inhibition curve with a large enough effect; inconclusive = small, poorly fitted or top-dose-only effect; inactive = no such curve, though single readings can be large or run the other way.

molecular target: N-terminal Xaa-Pro-Lys N-methyltransferase 1 (Homo sapiens) (UniProt Q9BV86); assay: qHTS Assay for Inhibitors of N-terminal methyltransferase 1 (NTMT1): ThioGlo3 Assay Confirmatory Screen, Round 1.; settings: NTMT1 SAHH-coupled ThioGlo3 fluorescence, 30 min; series mostly up to 56.8 µM; activity change, negative = inhibition: at the top concentration
Sequence (Q9BV86 whole entry, looked up): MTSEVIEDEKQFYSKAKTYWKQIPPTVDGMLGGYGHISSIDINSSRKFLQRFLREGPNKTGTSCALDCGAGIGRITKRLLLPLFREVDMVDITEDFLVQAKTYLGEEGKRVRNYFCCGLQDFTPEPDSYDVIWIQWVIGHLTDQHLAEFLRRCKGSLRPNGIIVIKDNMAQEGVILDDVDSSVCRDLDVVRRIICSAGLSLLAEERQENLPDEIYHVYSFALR
Summary of the method: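 Human NTMT1 at 125 nM was preincubated 1 min at room temperature with compounds at various concentrations or 1 uM RCC1-6 control. Substrate mix (100 uM SAM, 10 uM SAHH, 15 uM ThioGlo3) was added, and fluorescence (Ex 340/Em 450 nm) was read at start and after 30 min, normalized to background.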
Note: nearly all actives have a fitted effect of over 80% in size.
Potency is the fitted concentration of half-maximal effect.
Throughout, for activity change, negative = inhibition: 0% is about no effect.

Activity change, negative = inhibition, inactive:
COc1cc2nc(N3CCCN(C)CC3)nc(N(C)C)c2cc1OC -26.6%
Nc1ncnc2c1ncn2[C@@H]1O[C@H](COP(=O)(O)O)[C@@H](O)[C@H]1O -20.8%
OC[C@H]1O[C@@H](n2cnc3c(Nc4ccccc4)ncnc32)[C@H](O)[C@@H]1O 3.01%
Nc1ncnc2c1ncn2C1CC(O)C(CO)O1 (stereo unspecified) -15.5%
Nc1ncnc2c1ncn2[C@@H]1O[C@@H](CO)[C@H](O)[C@H]1O -16.7%
Nc1ncnc2c1ncn2C1C[C@H](O)[C@@H](CO)O1 (stereo partly specified) -9.06%
Nc1ncnc2c1ncn2[C@@H]1O[C@H](COP(=O)(O)OP(=O)(O)OP(=O)(O)O)[C@@H](O)[C@H]1O -14.1%
CCCC(=O)Nc1ncnc2c1ncn2[C@@H]1O[C@@H]2COP(=O)(O)O[C@H]2[C@H]1OC(=O)CCC 16.8%
Nc1ncnc2c1[nH]c(=O)n2C1OC(CO)C(O)C1O (stereo unspecified) -23.3%
CCN(c1cc(-c2ccc(CN3CCOCC3)cc2)cc(C(=O)NCc2c(C)cc(C)[nH]c2=O)c1C)C1CCOCC1 -13.6%
Nc1ncnc2c1nc(Br)n2C1CC(O)C(CO)O1 (stereo unspecified) 6.52%
N#Cc1ccc(COC[C@H]2O[C@@H](n3c(NCc4ccc(Cl)c(Cl)c4)nc4c(N)ncnc43)[C@@H](O)[C@@H]2O)cc1 -10.4%

Potency, inactive:
O=c1[nH]cnc2c1ncn2[C@@H]1O[C@H](CO)[C@@H](O)[C@H]1O

Potency, active:
OC[C@H]1O[C@@H](n2cnc3cncnc32)[C@H](O)[C@@H]1O 2.41 µM
Nc1nc(=S)c2ncn([C@@H]3O[C@H](CO)[C@@H](O)[C@H]3O)c2[nH]1 18.8 µM
COc1cc2nc(N3CCCCC3)nc(NC(C)C)c2cc1OC 24.1 µM
COc1cc2c(NC3CCN(CC4CCCCC4)CC3)nc(N3CCCCC3)nc2cc1OCCOCCN(C)C 24.1 µM
OC[C@@H]1O[C@@H](n2cnc3c(NCc4ccco4)ncnc32)[C@H](O)[C@H]1O 24.1 µM
COc1cc2nc(N3CCCN(C)CC3)nc(NC(C)C)c2cc1OC 24.1 µM
COc1cc2nc(N3CCN(C(N)=O)CC3)nc(NC3CC3)c2cc1OC 27.1 µM
COc1cc2c(NC3CCN(C)CC3)nc(N3CCCN(C)CC3)nc2cc1OCCCN1CCCCC1 24.1 µM
